# Test results: PubChem BioAssay AID1792 (The Scripps Research Institute Molecular Screening Center, 2009)
# The campaign covered roughly 16,000 compounds. About 130 (0.81%) were called active. What follows is part of a selection rich in actives, with near analogues and random picks from the rest. Unmarked numbers belong to inactive results. Cut-off read from the data, not from the text of the source: active = inhibition above about 75%; inactive = the rest.
# Biological target: NADPH oxidase 1 (Homo sapiens) (UniProt Q9Y5S8)
# Sequence (Q9Y5S8 whole entry, looked up): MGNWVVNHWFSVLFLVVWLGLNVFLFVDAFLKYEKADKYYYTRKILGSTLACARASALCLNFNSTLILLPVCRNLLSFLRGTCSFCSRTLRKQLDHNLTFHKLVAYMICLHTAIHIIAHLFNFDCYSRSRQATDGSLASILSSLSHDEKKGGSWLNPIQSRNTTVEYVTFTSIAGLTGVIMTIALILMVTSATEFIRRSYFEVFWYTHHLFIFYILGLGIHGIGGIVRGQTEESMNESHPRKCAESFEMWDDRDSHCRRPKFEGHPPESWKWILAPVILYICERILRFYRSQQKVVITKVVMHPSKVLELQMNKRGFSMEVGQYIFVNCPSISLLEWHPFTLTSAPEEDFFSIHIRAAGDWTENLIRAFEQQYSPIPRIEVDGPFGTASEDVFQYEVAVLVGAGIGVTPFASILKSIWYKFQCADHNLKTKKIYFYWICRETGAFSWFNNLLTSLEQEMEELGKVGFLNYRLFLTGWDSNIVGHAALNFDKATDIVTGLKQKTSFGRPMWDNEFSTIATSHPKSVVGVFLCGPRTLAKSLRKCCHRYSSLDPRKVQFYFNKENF
# Assay: inhibitors of human NADPH oxidase 1 (Nox1) (AID 1792)
# Settings: HT29 cells, luminol chemiluminescence ROS; at 6.7 µM; hits give high values
row,SMILES,inhibition
1,CSc1sc(NC(=O)N2CCOCC2)c(-c2ccc(Cl)cc2)c1C#N,17.4%
2,CN1CCCCC(C2=C(Cl)C(=O)CCC2)C1=O (stereo not given),-2.08%
3,COC(=O)c1ccc(/C=C2\C(=O)Nc3ccccc32)n1-c1ccc(F)cc1,-9.26%
4,Cc1ncn2cc(-c3ccc(Cl)cc3Cl)[nH]c(=O)c12,-12%
5,N/C(=N\OS(=O)(=O)c1ccc(C(F)(F)F)cc1)C1CSCCS1 (stereo not given),-14.1%
6,CCCCCCCCCCCCCC#CC(O)C(N)CO (stereo not given),-24.7%
7,Cn1nc(-c2ccccc2)cc1N,12.5%
8,O=C(CSC(=S)N1CCCCC1)c1c(F)cccc1F,16%
9,Nc1c(-c2nnc(SCC(=O)c3ccccc3)o2)cnn1-c1ccccc1,26.2%
10,O=C1CCCCC(=O)c2ccccc2N1,-36.9%
11,FC(F)(F)c1cnc(NN=C2CCSCC2)c(Cl)c1,-21.6%
12,Cc1[nH]ncc1S(=O)(=O)c1ccc(Cl)cc1,-77.8%
13,COc1ccc2c(OC(C)=O)coc2c1,-103%
14,O=C(CSC1=NCCc2ccccc21)Nc1ccc(F)cc1F,0%
15,COc1ccc(COCC(O)CN2CCC(C(N)=O)CC2)cc1 (stereo not given),-52.2%
16,N#C/C(=C\N1CCc2ccccc21)S(=O)(=O)c1ccc(C(F)(F)F)cn1,-30.5%
17,O=C(O)C#Cc1cccc2ccccc12,-49.7%
18,COc1cccc2c1c(NS(=O)(=O)c1cn(C)cn1)nn2C,-41.2%
19,Cc1nc(-n2cccc2)sc1C(=O)N/N=C/c1ccccc1Cl,6.52%
20,COc1cccc(NC(=S)N(CCC#N)C2CCCCC2)c1,-44.9%
21,Cc1nc(-c2ccccc2)sc1-c1nnc(C2CC2)o1,-8.29%
22,FC(F)(F)c1cc(-c2ccc(Br)cc2)n[nH]1,-47%
23,O=S(=O)(c1ccc(Cl)cc1)n1nccc1/C=C/c1cccs1,-18.9%
24,O=C(O)CC1(CC(=O)NCc2ccco2)CCCCC1,-9.49%
25,COc1ccc(/C(C)=N/Nc2c([N+](=O)[O-])cc(C(F)(F)F)cc2[N+](=O)[O-])cc1CC#N,-38.4%

row,SMILES,inhibition
1,CN([C@H]1CCN2CCc3ccccc3C2C1)S(C)(=O)=O (stereo not given in full),-68.5%
2,Cc1cc(Cl)ccc1NC(=S)NNC(=S)Nc1ccc(F)cc1,87.6% (active)
3,O=S(=O)(Cc1cccc(C(F)(F)F)c1)NCc1ccc2c(c1)OCO2,-29.2%
4,FC(F)(F)c1ccc(/C=N/Nc2nccc(C(F)(F)F)n2)cc1,-24.2%
5,O=C(NNC(=O)C1c2ccccc2Oc2ccccc21)c1cccc(F)c1,-30.2%
6,COC(=O)c1sc(S(C)=O)c(-c2ccon2)c1C (stereo not given),-55.1%
7,CCOC(=O)CC(=O)CSc1nnc(N)s1,-48%
8,CCOC(=O)c1sc(SC)c(-c2ccccc2)c1N,0%
9,CN(C)c1ccc(C=Nc2ccc(S(N)(=O)=O)cc2)cc1,-7.18%
10,O=S(=O)(Cc1nnc(-c2cc(Cl)cc(Cl)c2)o1)c1ccc(Cl)cc1,-4.49%
11,CCCCNc1nc(N)ns1,-43%
12,N/C(CC(=O)Nc1ccc(F)c(Cl)c1)=N\O,8.11%
13,Cc1ccc2oc(-c3cccs3)nc2c1,-69.6%
14,COc1ccc(Cc2nnc(SC)[nH]c2=O)cc1,-41.8%
15,CC1CN=C(N(Cc2cccnc2)C(=O)Nc2ccc(Cl)c(Cl)c2)S1 (stereo not given),11.1%
16,COC(=O)c1ccccc1N(C)C(=O)c1cc(OC)c(OC)c(OC)c1,-18%
17,CC(=O)NC(Cc1c[nH]c2ccccc12)C(=O)O (stereo not given),-15.3%
18,O=C1CCC(=O)N(c2ccccc2)N1,5.82%
19,CCOC(=O)N1CCN(CC(O)COc2ccc(OC(F)(F)F)cc2)CC1 (stereo not given),-47.2%
20,COC(=O)c1cc(OC)c(OC)cc1NS(=O)(=O)c1ccsc1C(=O)OC,-24.8%
21,Cc1ccc(NC(=S)C(C#N)C(=O)N2CCCC2)c(C)c1 (stereo not given),-73.4%
22,O=C(NCc1ccc2c(c1)OCO2)c1cccc2c1OCCCO2,-22.4%
23,O=C(Nc1ccc(C(F)(F)F)cn1)c1ccc(Oc2cc(Cl)cc(Cl)c2)o1,-58.2%
24,N#Cc1nccnc1N1CCN(C(=O)c2ccccc2)CC1,-2.33%
25,c1ccc(CN2CCN(Cn3nnc4ccccc43)CC2)cc1,-54.1%

row,SMILES,inhibition
1,Nc1[nH]c(=O)nc2nc[nH]c12,10.8%
2,N#CC(C#N)=C/C=C(/Sc1nc2cc(Cl)ccc2s1)c1ccc(Cl)cc1,-27.8%
3,COC(=O)c1ccccc1-c1c2ccc(=O)cc-2oc2cc(O)ccc12,-13%
4,O=C(O)CC(CC(=O)Oc1ccccc1N1CCCCC1)c1ccccc1 (stereo not given),-24.8%
5,Cc1oc(-c2ccc(Cl)cc2)cc1C(=O)N1CCOCC1,4.54%
6,CC(C)(C)c1csc(Sc2ccc([N+](=O)[O-])cc2[N+](=O)[O-])n1,-42.4%
7,Clc1ccc(CO/N=C/c2nc3ccccc3s2)cc1,-46.7%
8,COc1cc(-c2n[nH]c(=S)n2Cc2ccccc2)cc(OC)c1OC,-31.5%
9,CCOC(=O)/C(=N/Nc1ccccc1)C(C)=N,-20%
10,COc1ccccc1N1CCN(C/C(N)=N/O)CC1,-72.5%
11,CC(OC(=O)c1cccc(Cl)c1)c1ccc[n+](C)c1 (stereo not given),-47.2%
12,NNC(=O)c1ccc(Cl)cc1Cl,-29.6%
13,CCOC(=O)c1sc2ccccc2c1N,-25.5%
14,O=C(c1ccc(C#Cc2ccccc2)o1)N1CCCCC1,-23.7%
15,O=C1C=C(NNc2ccccc2)CCC1,-9.52%
16,COc1ccc(OCCC(=O)NNC(=S)Nc2cc(Cl)ccc2Cl)cc1,-22.8%
17,Cc1cc(C(=O)NCCNS(=O)(=O)c2ccc(Cl)cc2)c(C)o1,2.68%
18,O=C(NCc1cccnc1)Nc1cccc(NC(=O)NCc2cccnc2)c1F,-23.7%
19,CC(C)(C)c1ccc(NC(=O)c2ccco2)c(NC(=O)C(Cl)(Cl)Cl)c1,6.12%
20,CSc1n[nH]c(=O)n1-c1cccc(C(F)(F)F)c1,-36.5%
21,CN(C)/C=N/NC(=O)c1nc(-c2cccc(-n3cccc3)c2)no1,18.8%
22,CC(C)n1c(SCC(=O)c2cccc([N+](=O)[O-])c2)nc2cc(C(F)(F)F)ccc21,4.76%
23,COc1ccc(S(=O)c2ccccc2C(=O)O)c(C(=O)O)c1 (stereo not given),-11.3%
24,COc1ccc(-c2nnc(SCC(O)C(F)(F)F)n2-c2cccc(OC)c2)cc1 (stereo not given),-65.7%
25,CSc1nsc(SC)c1C(=O)Nc1cc(C(F)(F)F)cc(C(F)(F)F)c1,-44%

row,SMILES,inhibition
1,NC(=O)c1ccc(-c2csnn2)cc1,-4.63%
2,O=C(Cn1nnc2ccccc21)NCCSCc1ccco1,16.2%
3,N#Cc1ccc(N2CCN(C(=O)c3ccco3)CC2)cc1,-5.71%
4,Cc1ccc(CC(=O)c2cccnc2)cc1,13.9%
5,Cn1nnnc1SCC(=O)Nc1ccc(OC(F)(F)F)cc1,12%
6,Cc1onc(-c2ccccc2)c1C(=O)Sc1ccc(C(F)(F)F)cn1,-30.5%
7,Cc1oc(-c2ccc(Cl)cc2)cc1C(=O)N1CCN(Cc2ccccc2)CC1,-19.5%
8,Cc1noc(C)c1S(=O)(=O)NCc1cc(F)cc2c1OCOC2,-23.9%
9,COc1ccc(OC)c(CCCc2cc(OC)ccc2OC)c1,-22.8%
10,Cc1ccc(CSC(=N)N)cc1,-35.4%
11,CC(=O)N1CCc2cc(NC(=S)Nc3ccccc3Cl)ccc21,11.8%
12,Cc1ccc(S(=O)(=O)N/N=C/c2ccc(O)cc2O)cc1,-34.9%
13,O=C1NCCN1CCNS(=O)(=O)c1cc(Cl)sc1Cl,14.5%
14,FC(F)(F)c1cccc(-n2c(-c3ccncc3)n[nH]c2=S)c1,-29.9%
15,Cc1ccc(S(=O)(=O)NNC(=S)NC(C)(C)C)cc1,-24.1%
16,CCOC(=O)O/N=C(\N)c1ccc(Cl)cc1,26%
17,COC(=O)c1c(C)noc1-c1ccno1,-21.7%
18,N#Cc1c(C2CCCCC2)[nH]c(=S)[nH]c1=O,-8.73%
19,O=C(O)CC(CC(=O)O)c1ccc(C(F)(F)F)cc1,-30.4%
20,CC(=O)Nc1cccc(-n2nnc(SCC(=O)c3cc(-c4ccccc4)no3)n2)c1,-33.7%
21,COc1ccc(NC(NC(=O)c2ccc(OC)cc2)(C(F)(F)F)C(F)(F)F)cc1,-26.1%
22,CCOC1=NC(C(F)(F)F)(C(F)(F)F)N=C(N2CCOCC2)O1,-12.7%
23,O=C(NNc1ccc(C(F)(F)F)cn1)c1ccccc1Cl,40.9%
24,CCCCc1ccc(S(N)(=O)=O)cc1,-14.9%
25,N#Cc1cncc(Br)c1,-66.5%
